Reference: PubChem BioAssay (NCATS)
Inconclusive results are not listed. Entries that show only a call come without a potency. Calls of active or inactive are those of the source. The call rests on the fitted dose curve; in most records, active means well fitted inhibition curve with a large enough effect; inconclusive means small, poorly fitted or top-dose-only effect; inactive means flat fitted curve, though single readings scatter.

Key:
Assay in all cases: qHTS profiling for inhibitors of Plasmodium falciparum proliferation (AID 504749); further: nearly all actives have a fitted effect of over 60% in size
Conditions in all cases: P. falciparum in erythrocytes, SYBR Green DNA, 72 h; series mostly up to 28.7 µM
CP286 = test system: CP286
In short: (§1)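 SYBR Green fluorescence of parasite DNA, read after lysis and overnight dark incubation, measured growth over 72 h in erythrocyte culture at 0.3% parasitemia and 2.5% hematocrit. Data normalised to DMSO and 0.29 uM artemisinin, with plate-drift correction.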

CP291 = test system: CP291
In short: as §1

CP305 = test system: CP305
In short: as §1

CP315 = test system: CP315
In short: as §1

CP325 = test system: CP325
In short: as §1

CP329 = test system: CP329
In short: as §1

CP335 = test system: CP335
In short: as §1

DFO2036 = test system: DFO2036
In short: as §1

DIV14 = test system: DIV14
In short: as §1

DIV17 = test system: DIV17
In short: as §1

DIV30 = test system: DIV30
In short: as §1

Dd2 = test system: Dd2
In short: as §1

ECU = test system: ECU
In short: as §1

GB4 = test system: GB4
In short: as §1

HB3 = test system: HB3
In short: as §1

ICS = test system: ICS
In short: as §1

N140 = test system: N140
In short: as §1

FAB9 = test system: FAB9
In short: as §1

JCK = test system: JCK
In short: as §1

CP297 = test system: CP297
In short: as §1
Potency means the concentration at half of the fitted maximal effect.

Compound	Potency (CP286)	Potency (CP291)	Potency (CP305)	Potency (CP315)	Potency (CP325)	Potency (CP329)	Potency (CP335)	Potency (DFO2036)	Potency (DIV14)	Potency (DIV17)	Potency (DIV30)	Potency (Dd2)	Potency (ECU)	Potency (GB4)	Potency (HB3)	Potency (ICS)	Potency (N140)	Potency (FAB9)	Potency (JCK)	Potency (CP297)
OCCN1CCN(CCCN2c3ccccc3Sc3ccc(C(F)(F)F)cc32)CC1	2.51 µM (active)	8.49 µM (active)	9.53 µM (active)	12 µM (active)	6.75 µM (active)	13.5 µM (active)	4.26 µM (active)	7.08 µM (active)	6.75 µM (active)	6.01 µM (active)	8.49 µM (active)	11.2 µM (active)	6.31 µM (active)	6.01 µM (active)	11.2 µM (active)	1.58 µM (active)	7.08 µM (active)	–	–	–
O=C1N(c2ccccc2)c2ccccc2C1(Cc1ccncc1)Cc1ccncc1	inactive	inactive	inactive	inactive	inactive	inactive	inactive	inactive	inactive	inactive	inactive	inactive	inactive	inactive	inactive	–	inactive	inactive	inactive	–
CN(CCOc1ccc(NS(C)(=O)=O)cc1)CCc1ccc(NS(C)(=O)=O)cc1	inactive	inactive	inactive	inactive	inactive	inactive	inactive	inactive	inactive	inactive	inactive	inactive	inactive	inactive	inactive	inactive	inactive	inactive	inactive	–
Cn1ccc2cc3c(cc21)CCN3C(=O)Nc1cccnc1	–	–	–	–	–	–	–	–	12 µM (active)	–	–	inactive	–	15.1 µM (active)	inactive	–	–	inactive	–	–
COc1ccccc1OCCNCC(O)COc1cccc2[nH]c3ccccc3c12 (stereo unspecified)	10 µM (active)	–	inactive	inactive	inactive	inactive	–	14.1 µM (active)	13.5 µM (active)	–	–	–	10 µM (active)	–	inactive	7.08 µM (active)	12.6 µM (active)	inactive	–	inactive
CNCCCC12CCC(c3ccccc31)c1ccccc12	–	–	inactive	inactive	inactive	inactive	inactive	inactive	–	10.7 µM (active)	–	–	inactive	8.49 µM (active)	inactive	–	inactive	inactive	inactive	–
CCOC(=O)Nc1ccc(NCc2ccc(F)cc2)nc1N	8.91 µM (active)	–	–	–	–	–	6.01 µM (active)	–	15.1 µM (active)	15.1 µM (active)	16.9 µM (active)	12.6 µM (active)	11.2 µM (active)	–	8.91 µM (active)	6.31 µM (active)	10 µM (active)	–	14.1 µM (active)	–
Nc1c2c(nc3ccccc13)CCCC2	–	–	–	inactive	–	–	–	–	–	6.75 µM (active)	inactive	inactive	inactive	–	–	–	–	inactive	inactive	–
NCCS(=O)(=O)O	inactive	–	inactive	–	inactive	inactive	inactive	inactive	inactive	inactive	inactive	inactive	inactive	inactive	inactive	inactive	inactive	inactive	inactive	inactive
